GPR151 activ: activators of human GPR151; Q8TDV0; PathHunter beta-arrestin GPR151 cells, luminescence; activation, % at 11.2 µM; 1% of 650,000 active; in the data active = activation above about 4.9%;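 also: 0% = median of compound wells and 100% = cells with positive control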
FBW7 act: activators of human E3 ligase FBW7 | AlphaScreen FBW7–phospho-cyclin E peptide binding, activator screen | 0.13% of 650,000 active | Q969H0 | normalized activity (activation), % at 26.1 µM | AID 1259310; in the data active = normalized activity above about 1.9%;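 also: purified mutant Fbw7 with reduced substrate affinity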
MITF inh: human MITF inhibition, primary screen. O75030. AlphaScreen MITF homodimerization, bead proximity signal. inhibition, % at 2.6 µM. 0.91% of 650,000 active; in the data active = inhibition above about 50%;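 also: 0% = vehicle wells with protein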
Target sequence (O75030 whole entry, looked up): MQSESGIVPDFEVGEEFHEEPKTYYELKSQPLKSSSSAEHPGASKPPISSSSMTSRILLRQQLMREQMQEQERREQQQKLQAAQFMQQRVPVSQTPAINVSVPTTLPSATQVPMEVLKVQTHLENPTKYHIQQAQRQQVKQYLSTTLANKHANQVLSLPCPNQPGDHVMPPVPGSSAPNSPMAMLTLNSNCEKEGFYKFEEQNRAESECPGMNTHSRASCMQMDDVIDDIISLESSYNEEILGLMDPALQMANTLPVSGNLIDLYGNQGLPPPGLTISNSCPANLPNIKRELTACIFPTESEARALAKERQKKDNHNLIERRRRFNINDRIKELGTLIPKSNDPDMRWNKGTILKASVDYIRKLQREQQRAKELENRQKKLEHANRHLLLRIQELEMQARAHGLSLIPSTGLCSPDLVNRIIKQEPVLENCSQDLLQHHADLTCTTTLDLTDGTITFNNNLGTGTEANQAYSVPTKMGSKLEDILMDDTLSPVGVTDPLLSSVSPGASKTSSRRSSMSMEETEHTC
TEAD-YAP block: TEAD-YAP interaction inhibition; HEK-TIYL cells, TEAD-Gal4/YAP UAS-luciferase luminescence; inhibition, % at 9.12 µM; 1.4% of 640,000 active; in the data active = inhibition above about 32%;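 also: 0% = median of test compound wells and 100% = reference inhibitor wells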
An asterisk follows results filed as active. Rows were chosen to be rich in hits. Some 3.5% of all compounds tested hit in one or more screens of this group.

For O=S(=O)(c1ccc(-c2csc(=Nc3ccc(F)cc3)n2CCO)cc1)N1CCCC1 the results were GPR151 activ 1, FBW7 act 0, MITF inh 44 and TEAD-YAP block 47*.
For COC(=O)c1c(N)sc(C(=O)Nc2ccccc2C)c1C the results were GPR151 activ -2, FBW7 act 0, MITF inh -22 and TEAD-YAP block 24.
For CC(=O)Nc1ccc(NC(=O)c2ccc3nc(-c4cccc(C(C)=O)c4)sc3c2)cc1 the results were GPR151 activ -1, FBW7 act 0, MITF inh -17 and TEAD-YAP block 1.
Screening Cc1ccc2c(c1)sc1nc(-c3cc4ccccc4oc3=O)cn12 returned GPR151 activ 0, FBW7 act 0, MITF inh -3 and TEAD-YAP block 66*.
`Cn1nc(-c2ccc(OCC(N)=O)cc2)c2ccccc2c1=O` gave GPR151 activ 0, FBW7 act 0, MITF inh 8 and TEAD-YAP block -21.
For CCOC(=O)c1ccsc1NC(=O)C1CC1 the results were GPR151 activ 0, FBW7 act 0, MITF inh 17 and TEAD-YAP block -4.
O=C(CN1Cc2ccccc2OC(c2ccccc2F)C1)NC1CCC(O)CC1 (centres undefined) was read as GPR151 activ -1, FBW7 act 0, MITF inh -5 and TEAD-YAP block -5.
`Cn1c2c(c(=O)n(C)c1=O)C(C(F)(F)F)(C(F)(F)F)N=C(c1ccc(Cl)cc1)N2` gave GPR151 activ 1, FBW7 act 0, MITF inh -7 and TEAD-YAP block 94*.
For CCCCNc1nc(SC(CC)C(=O)Nc2ccc3c(c2)OCO3)nc2ccccc12 (centres undefined) the results were GPR151 activ -2, FBW7 act 0, MITF inh -5 and TEAD-YAP block -12.
Screening COc1cn(-c2ccc(F)cc2)nc1C(=O)Nc1ccccc1SC returned GPR151 activ 1, FBW7 act 0, MITF inh 6 and TEAD-YAP block 32*.
Screening CCOC(=O)c1c(NC(=O)c2cc(-c3cccs3)on2)sc(C)c1C returned GPR151 activ 1, FBW7 act 2.8*, MITF inh -8 and TEAD-YAP block -2.
For Nc1ccc(S(=O)(=O)O)c2cccc(O)c12 the results were GPR151 activ 0, FBW7 act -1, MITF inh 71* and TEAD-YAP block 12.
Screening COc1ccc(Nc2cc(-c3cncc(-c4ccc(OC)cc4)c3)nc(C)n2)cc1 returned GPR151 activ 2, FBW7 act 0, MITF inh 7 and TEAD-YAP block -4.
C=CCn1c(=NC(=O)C2=COCCO2)sc2cc(F)ccc21 was read as GPR151 activ -1, FBW7 act 1.9*, MITF inh -2 and TEAD-YAP block -15.
Screening CC(C)(C)c1ccccc1NC(=O)CCl returned GPR151 activ -1, FBW7 act 0, MITF inh 5 and TEAD-YAP block 5.
Screening CCOc1ccc2ncc(C#N)c(N3CCC(C(=O)Nc4cccc(CC)c4)CC3)c2c1 returned GPR151 activ 1, FBW7 act 0, MITF inh 14 and TEAD-YAP block -5.
COc1ccc(OC)c(CNc2ncc(-c3cccc(Br)c3)n2C)c1 was read as GPR151 activ 0, FBW7 act 0, MITF inh 25 and TEAD-YAP block 43*.
Screening COc1cc(/C(C)=N/NC(=O)c2cc(-c3cccc4ccccc34)n[nH]2)ccc1O returned GPR151 activ 0, FBW7 act 1, MITF inh 9 and TEAD-YAP block -49.
COC(=O)c1ccc([C@@H]2Nc3ccc(C(C)=O)cc3[C@@H]3C=CC[C@@H]32)cc1 was read as GPR151 activ -1, FBW7 act 0, MITF inh 11 and TEAD-YAP block -29.
`c1cc(-n2cnc(N3CCOCC3)n2)ccc1Nc1ncc2ccc(-c3cn[nH]n3)cc2n1` gave GPR151 activ -1, FBW7 act 0, MITF inh 20 and TEAD-YAP block 68*.
COc1ccc(N2CCN(C(=O)c3ccc(OC(C)=O)cc3)CC2)cc1 was read as GPR151 activ -1, FBW7 act 0, MITF inh 14 and TEAD-YAP block -1.
O=C(Cc1ccc2c(c1)OCCO2)Nc1ccc2ccccc2c1 was read as GPR151 activ 0, FBW7 act 0, MITF inh 0 and TEAD-YAP block 42*.
For CCc1ccc(Nc2nc(-c3sc(C)nc3C)cs2)cc1 the results were GPR151 activ -2, FBW7 act 0, MITF inh 12 and TEAD-YAP block 47*.
`N#C/C(=C\c1ccc(O)c(Br)c1)c1nc(-c2ccc3c(c2)OCO3)cs1` gave GPR151 activ 0, FBW7 act 0, MITF inh 1 and TEAD-YAP block -11.
For O=S1(=O)C=CC(Nc2cccc3ccccc23)C1 (centres undefined) the results were GPR151 activ -1, FBW7 act 0, MITF inh -8 and TEAD-YAP block 33*.
Screening Cn1c(=O)c2c(nc(-n3ccnc3)n2Cc2ccc(Cl)cc2Cl)n(C)c1=O returned GPR151 activ 1, FBW7 act 1.9*, MITF inh 4 and TEAD-YAP block -17.
Screening Cc1cc2c(N3CCN(c4ccccn4)CC3)ncnc2s1 returned GPR151 activ 1, FBW7 act 0, MITF inh 19 and TEAD-YAP block 41*.
Screening CCN(CC)Cc1cc(O)c(CN(CC)CC)cc1O returned GPR151 activ -1, FBW7 act 0, MITF inh 76* and TEAD-YAP block 4.
`Cc1cccc(N(CC(=O)Nc2ccc(Cl)c(Cl)c2)S(C)(=O)=O)c1` gave GPR151 activ -2, FBW7 act 1, MITF inh 13 and TEAD-YAP block -12.
Screening CCOc1ccc(NC(=O)CC2Sc3ccccc3NC2=O)c([N+](=O)[O-])c1 (centres undefined) returned GPR151 activ -1, FBW7 act 0, MITF inh -11 and TEAD-YAP block 52*.
For Cc1cc(N2CCCC(C(=O)NCc3ccccc3F)C2)n2ncnc2n1 (centres undefined) the results were GPR151 activ 0, FBW7 act 0, MITF inh 13 and TEAD-YAP block 1.
`O=C(c1sccc1-n1cccc1)N1CCCC1` gave GPR151 activ 0, FBW7 act 0, MITF inh 5 and TEAD-YAP block 12.
CC1=CC2=NC(=O)/C(=C\c3ccc(OCc4ccc5c(c4)OCO5)c(Cl)c3)C(=N)N2O1 was read as GPR151 activ -6, FBW7 act 0, MITF inh 1 and TEAD-YAP block 59*.
Screening COc1ccc(-c2nc3s/c(=C\c4ccccc4F)c(=O)n3n2)cc1 returned GPR151 activ 0, FBW7 act 0, MITF inh 2 and TEAD-YAP block -6.
`COc1cccc(-c2nc(C3CCCN(C(=O)Nc4c(C)noc4C)C3)n3ccccc23)c1` (centres undefined) gave GPR151 activ 1, FBW7 act 0, MITF inh 0 and TEAD-YAP block 21.

From PubChem
